{"source": "PubChem BioAssay AID1458", "about": "(National Center for Advancing Translational Sciences (NCATS), 2008)", "note": "About 5,900 (2.8%) of roughly 210,000 compounds were called active. Roughly 5% stayed inconclusive and do not appear here. The entries come from a sample that favours actives as a whole. A number with no mark means an inactive call. Calls follow the shape of the dose curve; as a rule, active = well fitted activation curve with a large enough effect; inconclusive = small, poorly fitted or top-dose-only effect; inactive = no such curve, though single readings can be large or run the other way. Potency is read from the fitted curve at half-maximal effect."}
{"experiment": "qHTS Assay for Enhancers of SMN2 Splice Variant Expression; also: nearly all actives have a fitted effect of over 55% in size; as to activity change, positive = activation: % of control where 0% means no effect", "details": "HEK293 SMN2-luciferase splicing reporter, luminescence, 30-36 h; series mostly up to 46.1 µM; activity change, positive = activation: at the top concentration", "method_in_brief": "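HEK293 cells carry an SMN2 […]–luciferase reporter in which exon 7 inclusion puts luciferase in frame. Cells were plated 10-12 h before compound addition, then incubated 30-36 h at 37C. ONE-Glo luminescence was read; sodium butyrate at 4.5 mM final served as control.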", "units": {"activity change, positive = activation": "%"}}
{"smiles": "CC(C)Cn1c(-c2ccc(S(=O)(=O)N3CCOCC3)cc2)csc1=Nc1cc(Cl)ccc1Cl", "activity change, positive = activation": 0.999}
{"smiles": "COc1ccc(N(C)C(=O)C2CCN(S(=O)(=O)c3cc(Br)cc4c3N(C(C)=O)CC4)CC2)cc1", "activity change, positive = activation": 11.2}
{"smiles": "Cc1ccsc1C(=O)N/N=C/c1ccc([N+](=O)[O-])cc1", "Potency": "12.6 µM (active)"}
{"smiles": "COc1ccc(Cl)cc1NC(=O)CSc1nc(-c2cccs2)cc(C(F)(F)F)n1", "activity change, positive = activation": -0.0208}
{"smiles": "Cc1ccc(-c2nc3ccccn3c2Nc2c(C)cccc2C)o1", "activity change, positive = activation": -0.98}
{"smiles": "COc1cc(SC)ccc1C(=O)NCCOc1ccccc1Cl", "Potency": "12.6 µM (active)"}
{"smiles": "Cc1c(C=O)n(C)n(-c2ccccc2)c1=O", "activity change, positive = activation": 22.8}
{"smiles": "COc1cc(C(=O)N2CCN(C(=O)COc3cccc(C)c3)CC2)cc(OC)c1OC", "activity change, positive = activation": 21.2}
{"smiles": "COc1ccc(/C=N/S(=O)(=O)c2ccccc2)cc1OC", "activity change, positive = activation": 3.61}
{"smiles": "Cc1cc(C)c(NC(=O)CCc2c(C)nc3c(c(C)nn3C(C)(C)C)c2C)c(C)c1", "activity change, positive = activation": 1.34}
{"smiles": "NNC(=O)c1ccc(Cl)cc1Cl", "activity change, positive = activation": -3.46}
{"smiles": "CSCc1ccc(C(=O)Nc2cc(C)cc(C)c2)cc1", "Potency": "12.6 µM (active)"}
{"smiles": "COc1ccccc1CNC(=O)c1ccc(SC)cc1OC", "activity change, positive = activation": 2.66}
{"smiles": "Cc1ccc(OCC(=O)Nc2ccc(S(=O)(=O)Nc3ccccn3)cc2)cc1", "activity change, positive = activation": 0.0786}
{"smiles": "Cc1ccc(NC(=O)c2cccs2)cc1S(=O)(=O)N(C)C", "activity change, positive = activation": 2.79}
{"smiles": "O=C(O)c1ccc(N/N=C/c2cn(-c3ccccc3)nc2-c2cccs2)cc1", "Potency": "7.94 µM (active)"}
{"smiles": "Cc1cccc(NC(=O)Cn2c(C(F)(F)F)nc3ccccc32)c1C", "activity change, positive = activation": -13.6}
{"smiles": "Cc1ccc(-c2noc(CC(c3ccccc3)c3ccccc3)n2)cc1", "activity change, positive = activation": -73.8}
{"smiles": "CCc1cc2c(cc3c(=O)n(CC(=O)N4CCN(c5cc(Cl)ccc5C)CC4)nc(CC)n32)s1", "activity change, positive = activation": -1.27}
{"smiles": "CCOc1ccc(-c2cc(C)n3nc(C(=O)Nc4ccc(C)c(C)c4)cc3n2)cc1", "activity change, positive = activation": 1.94}
{"smiles": "Cc1ccc(-c2nc3ccccc3[nH]2)cc1N", "Potency": "3.16 µM (active)"}
{"smiles": "CCC1CCCCN1S(=O)(=O)c1ccc(NC(=O)c2cc(=O)c3ccccc3o2)cc1", "note": "(configuration not stated)", "activity change, positive = activation": 17}
{"smiles": "Cc1ccc(N)cc1-n1c(C)ccc1C", "Potency": "28.2 µM (active)"}
{"smiles": "CCc1ccc(NC(=O)c2sc3nc4c(cc3c2N)CN(CC)CC4)cc1", "activity change, positive = activation": -16.2}
{"smiles": "CCOc1ccc(-c2cc3nc(C4CCN(C(=O)OC(C)(C)C)CC4)c(C(=O)Nc4cccc(CC)c4)cn3n2)cc1", "activity change, positive = activation": 6.72}
{"smiles": "O=C(Nc1cccc2ccccc12)c1onc2c1CCCC2", "activity change, positive = activation": 60}
{"smiles": "COc1ccc(C(=O)Nc2sc(C)c(C)c2CN2CCOCC2)cc1", "Potency": "12.6 µM (active)"}
{"smiles": "O=C(Cn1c(=O)n(-c2ccc(F)cc2)c(=O)c2sccc21)Nc1cccc(C(F)(F)F)c1", "activity change, positive = activation": -1.67}
{"smiles": "CC(=O)c1cccc(NC(=O)N2CCCC2C(=O)NCCc2ccccc2)c1", "note": "(configuration not stated)", "activity change, positive = activation": 12.8}
{"smiles": "CC(C)c1ccc2oc(-c3cc(NC(=O)c4cccs4)ccc3Cl)nc2c1", "activity change, positive = activation": -26.1}
{"smiles": "COc1cc(SC)ccc1C(=O)Nc1nc(C)cs1", "activity change, positive = activation": -80.7}
{"smiles": "O=C(Nc1ccc(Br)cn1)c1ccc([N+](=O)[O-])cc1Cl", "Potency": "7.08 µM (active)"}
{"smiles": "O=C(Cc1nn[nH]n1)NCCC1=CCCCC1", "activity change, positive = activation": 19.6}
{"smiles": "Cc1ccc(CNC(=O)CCNS(=O)(=O)c2ccc3c(c2)oc(=O)n3C)cc1", "activity change, positive = activation": -6.56}
{"smiles": "CCC(=O)NC(=Nc1nc2ccccc2s1)NC(=O)CC", "Potency": "10 µM (active)"}
{"smiles": "CCc1cc2c(cc(C(=O)OC)n2Cc2nc(-c3ccc(C)cc3)oc2C)s1", "activity change, positive = activation": -9.75}
{"smiles": "CCc1ccc2oc(-c3ccc(NC(=O)c4cc5ccccc5o4)cc3)nc2c1", "activity change, positive = activation": 6.02}
{"smiles": "CCOC(=O)c1ccc(NC2=CC(c3ccc(OCC)cc3)N(c3ccc(C(=O)OCC)cc3)C2=O)cc1", "note": "(configuration not stated)", "activity change, positive = activation": 6.6}
{"smiles": "COc1cc(CCC(=O)OCC(=O)Nc2cccc(S(N)(=O)=O)c2)cc(OC)c1OC", "activity change, positive = activation": -9.52}
{"smiles": "CCc1ccc(CNC(=O)c2cc3cc4ccc(OC)cc4nc3o2)cc1", "activity change, positive = activation": -28.9}
{"smiles": "COc1ccc(C(=O)Nc2cccnc2)cc1C(=O)Nc1cccnc1", "activity change, positive = activation": -8.52}
{"smiles": "CCCN(CCC)C(=O)C(Cc1ccccc1)NS(=O)(=O)c1ccc2c(c1)c(=O)n(C)c(=O)n2C", "note": "(configuration not stated)", "activity change, positive = activation": -1.75}
{"smiles": "CC(C)C(=O)OCC(=O)Nc1ccc2c(c1)CCC2", "activity change, positive = activation": 10.6}
{"smiles": "Cc1cccc(NC(=O)c2cc(N3C(=O)CCC3=O)ccc2Cl)n1", "activity change, positive = activation": -9.11}
{"smiles": "C[N+](C)(C)CCNC(=O)c1c(O)c2c([nH]c1=O)CCCC2", "activity change, positive = activation": 1.37}
{"smiles": "Cc1ccc2c(c1)-c1c(cnn1CC(=O)Nc1ccccc1C#N)CO2", "activity change, positive = activation": -17.6}
{"smiles": "CS(=O)(=O)NCc1ccc(C(=O)NCc2ccccc2)cc1", "activity change, positive = activation": -3.72}
{"smiles": "Cc1cc(C(=O)NCCCc2ccccc2)no1", "activity change, positive = activation": 24}
{"smiles": "Cc1oc(-c2ccccc2F)nc1CN1CCC(C(=O)NCCc2ccc(Cl)cc2)CC1", "activity change, positive = activation": 8.98}
{"smiles": "CCOC(=O)C1CCCN(CC(=O)Nc2cc(C)c3c(=O)oc4ccccc4c3n2)C1", "note": "(configuration not stated)", "activity change, positive = activation": -14.2}
{"smiles": "CCOC(=O)c1sc2nc(SC)nc(-c3ccccc3)c2c1N", "activity change, positive = activation": -19.5}
{"smiles": "COc1cc(OC)cc(-c2nc3nc(C)c(CCC(=O)Nc4ccc(C)cc4)c(C)n3n2)c1", "activity change, positive = activation": -1.68}
{"smiles": "Cc1ccnc(NC(=O)c2ccc(NC(=O)c3ccco3)cc2)c1", "Potency": "10 µM (active)"}
{"smiles": "CCCn1c(=N)n(CC(O)COc2ccccc2OC)c2ccccc21", "note": "(configuration not stated)", "activity change, positive = activation": -15.6}
{"smiles": "CCOC(=O)N1CCc2c(sc3c2c(=O)n(-c2ccc(CC)cc2)c(=O)n3C)C1", "activity change, positive = activation": -4.84}
{"smiles": "COc1cc(NS(=O)(=O)c2cccs2)cc(OC)c1", "activity change, positive = activation": 3.39}
{"smiles": "CC(C)Sc1oc(-c2cccs2)nc1S(=O)(=O)c1ccc(Cl)cc1", "activity change, positive = activation": 0.89}
{"smiles": "O=C(COc1ccc2oc3c(c2c1)CCCC3)Nc1ccccn1", "Potency": "20 µM (active)"}
{"smiles": "COc1ccc(-c2csc(Nc3ccccn3)n2)cc1", "Potency": "2.24 µM (active)"}
{"smiles": "CCC(C)[C@@H](N)C(=O)O", "note": "(some centres not stated)", "activity change, positive = activation": 0.053}
{"smiles": "Cc1ccc(Cn2ccc(NC(=O)c3cc(C(C)C)on3)n2)cc1", "activity change, positive = activation": 6.87}
{"smiles": "CCN1CCN(c2ccc(NC(=O)c3cnccn3)cc2)CC1", "Potency": "11.2 µM (active)"}
{"smiles": "O=C(CCS(=O)(=O)c1cccc2nsnc12)N1CCN(c2ccccc2F)CC1", "activity change, positive = activation": -8.49}
{"smiles": "N#C/C(=C\\c1ccccc1F)c1nc2ccccc2c(=O)[nH]1", "activity change, positive = activation": -1.96}
{"smiles": "CCOC(=O)c1ccc(N2C(=O)c3[nH]nc(-c4ccccc4)c3C2c2ccc(C(C)C)cc2)cc1", "note": "(configuration not stated)", "activity change, positive = activation": -15.6}
{"smiles": "NC1=NC(c2cc(F)cc(F)c2)n2c(nc3ccccc32)N1", "note": "(configuration not stated)", "activity change, positive = activation": 2.06}
{"smiles": "N#C/C(=C\\c1cccc(F)c1)c1nc(-c2cc3c(ccc4ccccc43)oc2=O)cs1", "activity change, positive = activation": 8.31}
{"smiles": "NS(=O)(=O)c1cc(C(=O)NCCOc2ccccc2)c(Cl)cc1Cl", "activity change, positive = activation": 5.16}
{"smiles": "COc1ccc(-c2csc(NC(=O)COC(=O)Cc3ccc(Cl)cc3Cl)n2)cc1", "Potency": "11.2 µM (active)"}
{"smiles": "O=C(CSc1nnc(CNC(=O)c2ccccc2)n1-c1ccc(F)cc1)Nc1ccccc1F", "activity change, positive = activation": -1.11}
{"smiles": "CCOC(=O)N1CCc2c(sc3c2c(=O)n(Cc2ccccc2)c(=O)n3CC(=O)Nc2cccc(C)c2)C1", "activity change, positive = activation": 3.36}
{"smiles": "CC(C)CC(=O)NC(=S)Nc1cc(C(=O)O)ccc1Cl", "activity change, positive = activation": 22.3}
